# High-throughput results as filed in PubChem BioAssay.
# Most compounds without a hit are left out; they make up all but 1.7% or so of the library.
# LYP act: LYP (human) phosphatase activation; recombinant LYP, DiFMUP fluorescence; 0 = plate median, 100 = signal doubled; Q9Y2R2; activation, % at 2 µM; 96,000 tested, 0.11% active;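 active = activation at 2 µM above a set limit, the mean plus 5 SD, cut at about 37% in these data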
# PTPN22 inh 2: inhibitors of human LYP (PTPN22) phosphatase | Q9Y2R2 | recombinant LYP catalytic domain, DiFMUP fluorescence | inhibition, % at 2 µM | 96,000 tested, 0.21% active;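 active = inhibition at 2 µM at or above a set limit, the screen mean plus 3 SD, cut at about 24% in these data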;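 also: 0% = DMSO with enzyme and 100% = enzyme fully blocked by orthovanadate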
# Measles CPE: protection of cells from measles virus; AID 841; 140,000 tested, 1.5% active; protection (pct of control), % at 4 µM; Measles virus-infected cells, CPE protection, absorbance; in the data active = protection mostly above about 24%, no sharp cut-off; inactive = mostly below about 26%
# * hit, by the source's call; . = not tested or not shown.
SMILES,LYP act,PTPN22 inh 2,Measles CPE
Cc1ccc(SCc2nc3ccccc3[nH]2)cc1,3.6,-0.6,6.4
O=C(NC(Cc1c[nH]c2ccccc12)C(=O)Nc1ccc(OC(F)(F)F)cc1)c1cccs1 (stereo not given),.,.,52.1*
c1ccc(CSc2ccc(-c3cccs3)nn2)cc1,.,.,27.7*
O=C(CSc1nnc(CNC(=O)c2cccs2)o1)Nc1ccc2c(c1)OCO2,-0.2,3.2,7.8
Cc1ccc(SCCC(=O)Nc2ccc(OCc3ccccc3)cc2)cc1,.,.,12.2
CCn1c(Sc2ccc(N)cc2Cl)nc2ccccc21,3.0,-2.5,23.3
Cc1cc(C)cc(CC(Cc2nc3ccccc3[nH]2)c2nc3ccccc3[nH]2)c1 (stereo not given),-4.1,9.1,36.5*
Cc1oc(CC(C)C)cc1C(=O)Nc1cccc2ccccc12,2.7,-5.6,37.1*
CSc1nnc2c3ccccc3n(CCc3ccccc3)c2n1,.,.,54.9*
CCOC(=O)c1ccc(NC(=O)CSCC(=O)OCC(=O)c2ccccc2)cc1,.,.,10.2
O=S(=O)(NCCOc1ccccc1)c1ccc2ccccc2c1,4.9,-6.6,18.4
CNC(=S)NNC(=O)c1cccn(Cc2ccc(Cl)cc2Cl)c1=O,-52.7,53.8*,5.8
Cc1ccc(NC(=O)c2cn(-c3cccc(C)n3)cn2)cc1,11.4,-8.8,4.2
Cc1ccc(C)c(NC(=O)CCC(=O)OC(C(=O)c2ccccc2)c2ccccc2)c1 (stereo not given),2.8,2.5,22.6
Cc1noc(C)c1COc1cccc(C(=O)OCC(=O)NC(=O)c2ccc(OC(F)F)cc2)c1,.,.,8.7
CCN1CCN(Cc2c(OC)ccc3ccccc23)CC1,7.7,-13.9,4.1
CCOC(CCNC(=O)c1cn(-c2cccc(C)n2)cn1)OCC,-4.4,8.1,33.6*
Cc1cc(SCC(=O)c2cccs2)n2nc(C)c(-c3ccccc3)c2n1,.,.,59.6*
COCCNc1oc(-c2ccc(Cl)cc2)nc1C#N,-5.3,3.2,15.1
CCOC(=O)C1=C(C)NC(=O)NC1c1cc(Br)c(O)c(OC)c1 (stereo not given),7.3,-4.3,22.3
CCc1nnc(NC(=O)CSc2nc3c(cc2C#N)CCC3)s1,-1.6,-0.1,10.7
Cc1nn(CCC(=O)NNC(=S)NCC(C)C)c(C)c1Br,0.8,2.0,32.9*
CCOc1ccc(NC(=O)Nc2ccc3c(c2)N(C)C(=O)CS3)cc1,.,.,41.1*
CC1CC(=O)c2cnc(NCC3CCCO3)nc2C1 (stereo not given),3.7,-4.5,2.5
COc1ccc(CCNC(=O)CN(C)S(=O)(=O)c2cccs2)cc1OC,9.1,-10.6,35.9*
SMILES,LYP act,PTPN22 inh 2,Measles CPE
COc1ccc(CCNC(=O)CN(C)S(=O)(=O)c2ccc(Br)s2)cc1OC,.,.,4.2
CCOC(=O)c1cc(C(=O)OCC)cc(-n2c(C)cc(C(=O)CN3CCOCC3)c2C)c1,-8.3,4.5,1.5
Cc1cccc(Oc2cc(NC(=O)c3ccccc3)cc([N+](=O)[O-])c2)c1,-9.5,14.0,6.8
C=CCN=c1scc(-c2ccc(F)cc2)n1/N=C/c1ccccn1,.,.,26.3
CCOc1ccccc1NC(=O)c1cc(CC(C)C)oc1C,-6.1,6.0,3.9
Cc1nn(-c2nc3ccccc3s2)c(C)c1Oc1ccccc1O,.,.,43.8*
C=CCn1c(-c2cccn(Cc3ccc(Cl)cc3)c2=O)n[nH]c1=S,-2.5,5.7,6.5
Cn1c(SCC(=O)O)nnc1C1CCCCC1,-3.0,2.3,22.5
O=C(Nc1cccc(-c2nc3ccccc3[nH]2)c1)c1ccco1,-0.4,-0.7,31.1
OCCNc1nc2ccccc2n1CCN1CCCCC1,-7.2,6.8,46.7*
COc1ccc(CNC(=O)c2cnc3n(c2=O)CCS3)cc1,3.7,-5.4,8.5
COc1cccc(C(=O)Nc2nnc(C3CCCO3)s2)c1 (stereo not given),-5.7,1.6,4.1
COc1ccc(CCNC(=O)C2CCN(S(=O)(=O)c3cccc4nsnc34)CC2)cc1OC,6.5,-9.0,5.2
Cc1ncc(CSc2nc3ccccc3[nH]2)c(N)n1,12.0,-13.9,9.8
O=[N+]([O-])c1ccc(CSc2nnc(-c3cnccn3)o2)cc1,-10.1,9.7,2.7
COc1ccc2cc3c(N)nn(C(=O)c4cccc([N+](=O)[O-])c4)c3nc2c1,.,.,3.1
CCn1c(C)cc(/C=C2\SC(=O)N(CC(=O)Nc3ccc(C)c(C)c3)C2=O)c1C,-1.6,4.0,2.9
O=C(Nc1cnc2ccccc2c1)C1COc2ccccc2O1 (stereo not given),-28.7,28.2*,31.4
Cn1c(=O)c2c(SCc3cccnc3)nc(CC(C)(C)C)nc2n(C)c1=O,.,.,6.3
